In PubChem BioAssay AID1159580 (chemical genetic matrix, 2015):
Out of some 5,500 compounds screened, about 2,000 (36%) were called active. Another 18% or so got no clear call; they are omitted. Rule as the data show it: active = normalized growth mostly below about 0.91 (no sharp cut-off); inconclusive = no clear call, values can overlap the other calls; inactive = mostly above about 0.92. The list shows a part of the results.

Assay: chemical genetic growth profiling, strain panel (AID 1159580);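 also: tested at 20 µM; growth read once vehicle control cultures reached saturation at 30 °C; 1 = growth at the plate median or of vehicle wells; lower values mean less growth of the strain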
Conditions: S. cerevisiae deletion strains, growth OD

Measured: normalized growth

CC(=O)O[C@@H]1CC2C(C)(C)CCC(=O)[C@]2(C)C2CC[C@@]3(C)[C@H](c4ccoc4)OC(=O)C4OC43[C@@]21C (stereo partly specified)
inactive: locus YAL013W, strain DEP1, stronger effect = lower value 1 | locus YAL021C, strain ccr4, stronger effect = lower value 0.98 | locus YAL026C, strain drs2, stronger effect = lower value 1 | locus YAL030W, strain snc1, stronger effect = lower value 1.01 | locus YBL061C, strain skt5, stronger effect = lower value 1.01 | locus YBR009C, strain hhf1, stronger effect = lower value 1 | locus YBR021W, strain FUR4, stronger effect = lower value 0.989 | locus YBR023C, strain chs3, stronger effect = lower value 1 | locus YBR171W, strain sec66, stronger effect = lower value 0.986 | locus YBR229C, strain ROT2, stronger effect = lower value 0.996 | locus YBR231C, strain swc5, stronger effect = lower value 0.993 | locus YBR279W, strain paf1, stronger effect = lower value 1.01 | locus YCL011C, strain gbp2, stronger effect = lower value 0.984 | locus YCL016C, strain dcc1, stronger effect = lower value 1.01 | locus YCL029C, strain bik1, stronger effect = lower value 0.984 | locus YCL061C, strain MRC1, stronger effect = lower value 1.02 | locus YCL069W, strain vba3, stronger effect = lower value 0.99 | locus YCR088W, strain abp1, stronger effect = lower value 0.991 | locus YDL005C, strain med2, stronger effect = lower value 0.994 | locus YDL035C, strain GPR1, stronger effect = lower value 1.03 | locus YDL040C, strain nat1, stronger effect = lower value 0.986 | locus YDL074C, strain BRE1, stronger effect = lower value 0.994 | locus YDL101C, strain DUN1, stronger effect = lower value 0.984 | locus YDL185W, strain tfp1, stronger effect = lower value 0.981 | locus YDL192W, strain arf1, stronger effect = lower value 0.993 | locus YDR001C, strain nth1, stronger effect = lower value 0.998 | locus YDR069C, strain doa4, stronger effect = lower value 1.01 | locus YDR101C, strain arx1, stronger effect = lower value 0.991 | locus YDR137W, strain rgp1, stronger effect = lower value 1.05 | locus YDR159W, strain sac3, stronger effect = lower value 1.02 | locus YDR162C, strain NBP2, stronger effect = lower value 1.02 | locus YDR195W, strain ref2 0.941 | locus YDR297W, strain sur2, stronger effect = lower value 1 | locus YDR318W, strain mcm21, stronger effect = lower value 0.993 | locus YDR334W, strain swr1, stronger effect = lower value 0.986 | locus YDR335W, strain msn5, stronger effect = lower value 0.987 | locus YDR388W, stronger effect = lower value 0.98 | locus YDR392W, strain spt3, stronger effect = lower value 0.991 | locus YDR502C, strain sam2, stronger effect = lower value 0.973 | locus YEL003W, strain gim4, stronger effect = lower value 0.995 | locus YEL037C, strain rad23, stronger effect = lower value 0.984 | locus YEL061C, strain CIN8 (second series), stronger effect = lower value 0.987 | locus YEL061C, strain CIN8, stronger effect = lower value 1.01 | locus YER015W, strain faa2, stronger effect = lower value 1 | locus YER016W, strain bim1, stronger effect = lower value 1 | locus YER110C, stronger effect = lower value 0.978 | locus YER111C, strain swi4, stronger effect = lower value 0.987 | locus YER155C, strain BEM2 (second series), stronger effect = lower value 1.02 | locus YER155C, strain BEM2, stronger effect = lower value 0.988 | locus YER167W, strain BCK2, stronger effect = lower value 1 | locus YFR010W, strain ubp6, stronger effect = lower value 0.979 | locus YGL078C, strain dbp3, stronger effect = lower value 0.994 | locus YGL086W, strain mad1, stronger effect = lower value 0.985 | locus YGL167C, strain pmr1, stronger effect = lower value 1.01 | locus YGL173C, strain kem1, stronger effect = lower value 1.01 | locus YGL227W, strain vid30, stronger effect = lower value 0.994 | locus YGL240W, strain doc1, stronger effect = lower value 0.984 | locus YGL248W, strain PDE1, stronger effect = lower value 0.988 | locus YGL253W, strain hxk2, stronger effect = lower value 0.966 | locus YGR135W, strain pre9, stronger effect = lower value 0.973 | locus YGR229C, strain SMI1, stronger effect = lower value 1.02 | locus YGR252W, strain gcn5, stronger effect = lower value 0.952 | locus YHR013C, strain ard1, stronger effect = lower value 0.994 | locus YHR027C, strain rpn1, stronger effect = lower value 1.01 | locus YHR079C, strain IRE1 (second series), stronger effect = lower value 0.99 | locus YHR094C, strain hxt1, stronger effect = lower value 0.983 | locus YHR129C, strain ARP1, stronger effect = lower value 0.997 | locus YHR142W, strain chs7, stronger effect = lower value 0.991 | locus YHR200W, strain rpn10, stronger effect = lower value 0.975 | locus YIL066C, strain RNR3, stronger effect = lower value 1 | locus YIL073C, strain SPO22, stronger effect = lower value 1 | locus YIL125W, strain kgd1, stronger effect = lower value 0.989 | locus YIR030C, strain dcg1, stronger effect = lower value 0.987 | locus YJL092W, strain hpr5, stronger effect = lower value 0.985 | locus YJL095W, strain BCK1 (second series), stronger effect = lower value 1 | locus YJL095W, strain BCK1, stronger effect = lower value 0.988 | locus YJL115W, strain asf1, stronger effect = lower value 0.994 | locus YJL129C, strain trk1, stronger effect = lower value 0.996 | locus YJL134W, strain LCB3, stronger effect = lower value 0.998 | locus YJL154C, strain vps35, stronger effect = lower value 1 | locus YJL164C, strain tpk1, stronger effect = lower value 1.01 | locus YJL166W, strain qcr8, stronger effect = lower value 1.02 | locus YJL168C, strain set2, stronger effect = lower value 0.988 | locus YJL187C, strain SWE1 (second series), stronger effect = lower value 0.977 | locus YJL187C, strain SWE1, stronger effect = lower value 1 | locus YJR043C, strain POL32, stronger effect = lower value 1.02 | locus YKL009W, strain mrt4, stronger effect = lower value 1.01 | locus YKL068W, stronger effect = lower value 0.992 | locus YKL085W, strain MDH1 (second series), stronger effect = lower value 1 | locus YKL085W, strain MDH1, stronger effect = lower value 1 | locus YKL160W, strain elf1, stronger effect = lower value 1.02 | locus YKL190W, strain CNB1, stronger effect = lower value 1.01 | locus YKR001C, strain vps1, stronger effect = lower value 0.983 | locus YKR026C, strain gcn3, stronger effect = lower value 1 | locus YKR091W, strain srl3, stronger effect = lower value 1 | locus YLL001W, strain dnm1, stronger effect = lower value 1.03 | locus YLL026W, stronger effect = lower value 1.01 | locus YLL041C, strain sdh2, stronger effect = lower value 0.993 | locus YLR027C, strain aat2, stronger effect = lower value 1.01 | locus YLR039C, strain RIC1, stronger effect = lower value 1.06 | locus YLR058C, strain SHM2, stronger effect = lower value 0.992 | locus YLR102C, strain apc9, stronger effect = lower value 0.987 | locus YLR221C, strain rsa3, stronger effect = lower value 1 | locus YLR258W, strain gsy2, stronger effect = lower value 0.996 | locus YLR262C, strain YPT6 (second series), stronger effect = lower value 1.03 | locus YLR262C, strain YPT6, stronger effect = lower value 1.1 | locus YLR268W, strain sec22, stronger effect = lower value 0.994 | locus YLR320W, strain mms22, stronger effect = lower value 1.01 | locus YLR342W, strain FKS1 (second series), stronger effect = lower value 1.05 | locus YLR342W, strain FKS1, stronger effect = lower value 1.01 | locus YLR357W, strain rsc2, stronger effect = lower value 0.97 | locus YLR370C, strain arc18, stronger effect = lower value 0.983 | locus YLR371W, strain rom2, stronger effect = lower value 0.992 | locus YLR384C, strain iki3, stronger effect = lower value 0.997 | locus YLR418C, strain cdc73, stronger effect = lower value 0.956 | locus YML016C, strain PPZ1, stronger effect = lower value 0.999 | locus YML032C, strain rad52, stronger effect = lower value 0.986 | locus YML120C, strain ndi1, stronger effect = lower value 1 | locus YML124C, strain tub3, stronger effect = lower value 0.994 | locus YMR058W, strain fet3, stronger effect = lower value 0.999 | locus YMR078C, strain ctf18, stronger effect = lower value 1 | locus YMR125W, strain sto1, stronger effect = lower value 0.987 | locus YMR129W, stronger effect = lower value 1.01 | locus YMR205C, strain PFK2, stronger effect = lower value 1.04 | locus YMR223W, strain ubp8, stronger effect = lower value 0.996 | locus YMR231W, strain pep5, stronger effect = lower value 0.97 | locus YMR307W, strain GAS1, stronger effect = lower value 1.07 | locus YNL067W, strain RPL9B, stronger effect = lower value 0.987 | locus YNL071W, strain lat1, stronger effect = lower value 0.993 | locus YNL209W, strain ssb2, stronger effect = lower value 1.01 | locus YNL233W, strain BNI4, stronger effect = lower value 1 | locus YNL248C, strain rpa49, stronger effect = lower value 0.996 | locus YNL250W, strain rad50, stronger effect = lower value 0.978 | locus YNL271C, strain bni1, stronger effect = lower value 0.97 | locus YNL298W, strain CLA4, stronger effect = lower value 0.996 | locus YNL307C, strain MCK1, stronger effect = lower value 0.986 | locus YNL322C, strain KRE1 (second series), stronger effect = lower value 0.99 | locus YNR049C, strain mso1, stronger effect = lower value 1 | locus YNR052C, strain pop2, stronger effect = lower value 0.966 | locus YOL006C, strain TOP1, stronger effect = lower value 1.05 | locus YOL012C, strain htz1 0.864 | locus YOL147C, strain pex11, stronger effect = lower value 0.982 | locus YOR001W, strain rrp6, stronger effect = lower value 0.973 | locus YOR061W, strain CKA2, stronger effect = lower value 0.998 | locus YOR069W, strain VPS5, stronger effect = lower value 0.99 | locus YOR070C, strain gyp1, stronger effect = lower value 1 | locus YOR080W, strain dia2, stronger effect = lower value 1 | locus YOR083W, strain WHI5, stronger effect = lower value 1.02 | locus YOR106W, strain vam3, stronger effect = lower value 1.01 | locus YOR136W, strain idh2, stronger effect = lower value 0.993 | locus YOR144C, strain elg1, stronger effect = lower value 0.988 | locus YOR184W, strain ser1, stronger effect = lower value 1.02 | locus YOR265W, strain rbl2, stronger effect = lower value 0.996 | locus YOR270C, strain vph1, stronger effect = lower value 1.02 | locus YOR290C, strain snf2, stronger effect = lower value 0.981 | locus YOR316C, strain cot1, stronger effect = lower value 0.984 | locus YPL051W, strain arl3, stronger effect = lower value 1.02 | locus YPL055C, strain LGE1, stronger effect = lower value 1.02 | locus YPL078C, strain atp4, stronger effect = lower value 1.02 | locus YPL106C, strain sse1, stronger effect = lower value 0.996 | locus YPL240C, strain hsp82, stronger effect = lower value 0.999 | locus YPR119W, strain clb2, stronger effect = lower value 0.981 | locus YPR141C, strain kar3, stronger effect = lower value 0.996 | locus YPR163C, strain tif3, stronger effect = lower value 0.975 | locus YPR167C, strain met16, stronger effect = lower value 0.985 | strain wtn01, stronger effect = lower value 1
